Screening data (PubChem BioAssay)
MK inhibit: blocks S. pneumoniae mevalonate kinase | purified MK, PK/LDH-coupled NADH absorbance 340 nm | inhibition, % at 10 µM | 65,000 tested, 0.48% active | AID 555;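 active = ranked among the strongest by inhibition in the single 10 µM screen, a fixed top-ranked set picked for dose follow-up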
PMK inhibit: blocks S. pneumoniae phosphomevalonate kinase | purified PMK, PK/LDH-coupled NADH absorbance 340 nm | inhibition, % at 10 µM | 65,000 tested, 0.49% active | AID 539;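 active = top-ranked compounds by inhibition in the single 10 µM screen, taking a fixed number of the strongest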
Spn DPM-DC inh: blocks S. pneumoniae diphosphomevalonate decarboxylase; AID 556; 65,000 tested, 0.49% active; calls only at 10 µM; purified DPM-DC, PK/LDH coupled NADH fluorescence;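 active = the 320 compounds with the highest percent inhibition in the single-dose primary screen, excluding strongly autofluorescent ones, cut at about 32% in these data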;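 note: kinetic rate of NADH fluorescence loss reporting ADP formed by the decarboxylase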
A340 absorber: compound absorbs light at 340 nm; fold change at 10 µM; compound absorbance at 340 nm, fold over control; 65,000 tested, under 10 active;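 active = at 10 µM dose, initial 340 nm absorbance at least 2 fold that of control wells; inactive = change under 2 fold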;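 note: initial absorbance extrapolated from kinetic A340 decline of NADH oxidation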
Fluor 339 460: intrinsic fluorescence of library compounds, ex339/em460 – biochemical, MLSMR library, data from DPM-DC assay, artefact control, profiling panel; compound autofluorescence, ex339/em460 nm, NADH buffer; active compounds read high; 1 = no-compound wells, NADH background; fluorescence fold increase at 10 µM; 65,000 tested, 5.5% active;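 active = at 10 µM, mean starting fluorescence two-fold or more over control wells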;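 note: signal is the first read of a kinetic run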
NADH coupling: inhibitors of enzymes used to reach an NAD/NADH endpoint | 65,000 tested, 0.02% active | IC50, µM (titrated, usually from 10 µM) | coupled PK/LDH NADH assays, four targets;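 active = single-dose screening hits from any of four coupled enzyme assays that gave an IC50 when retested across doses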;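 note: the DPM-DC format reads NADH fluorescence rather than 340 nm absorbance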
Hits are given with their value; – = inactive; · = no result shown; + = active, no number. A selection: hits, their analogues and other compounds. The true share with any hit is near 6.8%.

SMILES | MK inhibit | PMK inhibit | Spn DPM-DC inh | A340 absorber | Fluor 339 460 | NADH coupling
COCCNc1cc(C)nc2c3c(C)cc(C)nc3nn12 | – | – | · | – | 3.8 | –
O=C(Nc1ccc2c3c(cccc13)CC2)c1ccco1 | – | – | – | – | – | –
O=C(O)COc1ccc2nsnc2c1Cl | – | – | · | – | 3.7 | –
Cc1ccc(C2NC(=O)NC3=C2CCc2ccccc23)cc1 (centres undefined) | – | – | – | – | 2.61 | –
CC1(C)Cc2c(C#N)c(OCC(=O)c3ccc(Cl)cc3)nc(-c3ccco3)c2CO1 | – | – | – | – | 2.1 | –
CCOc1ccc(-c2nc(C#N)c(N3CCOCC3)o2)cc1 | – | – | · | – | 2.2 | –
CN(CCc1ccccn1)S(=O)(=O)c1ccccc1F | – | – | – | – | – | –
CCCCS(=O)(=O)c1sc2nc(C)cc(C)c2c1N | – | – | – | – | 2.05 | –
COc1ccc(OC)c(-c2cc(C(=O)Nc3c(C)nn(Cc4ccccc4)c3C)no2)c1 | – | – | – | – | – | –
CC1CC(C)CN(CCCNC(=O)Cn2ncc3c(=O)oc4ccccc4c32)C1 (centres undefined) | – | – | + | – | – | –
c1ccc(-c2nc3ccccc3o2)nc1 | – | – | – | – | – | –
Cc1ccc(-c2nn3nnnc3c3ccccc23)cc1 | – | – | – | – | – | –
CC(C)COC(=O)n1ccc(C(=O)N2CCCCC2)n1 | – | 25.0 | – | – | – | –
Cc1csc2ncc(C(=O)NCc3ccccc3Cl)c(=O)n12 | – | – | · | – | 2.1 | –
Cc1ccc(C(C(=O)NC2CCCC2)N(Cc2cccnc2)C(=O)c2snc(C(N)=O)c2N)o1 (centres undefined) | – | – | – | – | 2.57 | –
CC1CC(C)CN(S(=O)(=O)c2ccc(C(=O)Nc3nnc(-c4cccs4)o3)cc2)C1 (centres undefined) | – | – | · | – | 3.8 | –
COc1ccc(OC)c(NC(=O)c2c(NC(=O)c3ccco3)sc3c2CCC3)c1 | – | – | – | – | 2.1 | –
N#Cc1c(-c2cccnc2)c2c([nH]c1=S)CCCC2 | 80.0 | – | + | – | – | –
CCCCN(C)c1nc(-c2ccco2)c2c(c1C#N)CC(C)(C)OC2 | – | – | – | – | – | –
CCOc1ccccc1N(C(=O)c1snc(C(N)=O)c1N)C(C(=O)NC1CCCC1)c1ccco1 (centres undefined) | – | · | – | – | 2.36 | –
CCc1c(C)c(C#N)c2nc3ccccc3n2c1-n1nc(C)cc1C | – | – | – | – | – | –
CCN(CC)S(=O)(=O)c1cccc2c(N(C)C)cccc12 | – | – | – | – | – | –
CCOC(=O)C(CCc1nnc(N)s1)C(=O)OCC | – | 30.0 | – | – | – | –
CCCCn1c(SCC(=O)c2ccc(OC)cc2OC)nc2cc(S(N)(=O)=O)ccc21 | – | – | – | – | 2.53 | –
CC1(C)CC(=O)c2sc(NC(=O)C3CC3)nc2C1 | – | – | – | – | – | –
SMILES | MK inhibit | PMK inhibit | Spn DPM-DC inh | A340 absorber | Fluor 339 460 | NADH coupling
NC1=C(c2ccc(F)cc2)C(=O)CS1 | – | – | – | – | – | –
O=C(Nc1ccc2nc(-c3cccs3)[nH]c2c1)c1cccs1 | – | – | – | – | 2.35 | –
CCOC(=O)c1cc(-c2cccs2)nc2onc(C)c12 | – | – | · | – | 4.8 | –
CCNc1nc(NCC)n2c(SCc3ccc(F)cc3)nnc2n1 | – | – | – | – | – | –
Cc1ccccc1Cn1cc(NC(=O)c2cc3nc(-c4ccco4)cc(C(F)(F)F)n3n2)cn1 | – | – | + | – | 3 | –
Cc1cc(C)c2c(n1)nn1c(NCCN3CCOCC3)cc(C)nc21 | – | – | · | – | 3.8 | –
CCn1nc(C(=O)OCc2c(C)noc2C)c2ccccc2c1=O | – | – | – | – | – | –
CS(=O)(=O)N(CC(=O)N1CCN(Cc2ccccc2)CC1)Cc1ccccc1 | – | – | – | – | – | –
Brc1cc2[nH]cnc2c2ccccc12 | – | – | – | – | – | –
CC1(C)CC(=O)C2=C(C1)N(c1ccccc1C#N)C(N)=C(C#N)C2c1cccs1 (centres undefined) | – | – | – | – | – | –
CCN(CC)CCCNc1oc(-c2ccc(OC)c(OC)c2)nc1C#N | – | – | · | – | 3.91 | –
COc1ccc2c(c1)c(C(=O)N1CCN(C)CC1)c(C)n2-c1ccccc1 | – | – | – | – | – | –
CCOC(=O)c1ccc(S(=O)(=O)Nc2ccccc2-c2nnn(CC)n2)cc1 | – | – | – | – | – | –
CCCc1nnc(NC(=O)CN2CCOCC2)s1 | – | – | + | – | – | –
O=S(=O)(Nc1ccc(-c2nc3cccnc3s2)cc1)c1cccs1 | – | – | · | – | 2.08 | –
CCCCCC1CC(=O)N(Cc2ccc(Cl)cc2)C(=O)N1 (centres undefined) | – | – | – | – | – | –
CCCCc1cc(=O)oc2cc(OCC(=O)N(CC)CC)ccc12 | – | – | · | – | 2.2 | –
COc1cc(NC(=O)CN2c3cccc4cccc(c34)S2(=O)=O)cc(OC)c1OC | – | – | – | – | 2.6 | –
CCN(CC)CCNC(=O)c1ccccc1N | – | – | · | – | 2.3 | –
COc1ccc(-c2cn3cccnc3n2)cc1NC(=O)CC(C)C | – | – | · | – | 5.22 | –
Cc1occc1C(=O)Nc1sc2c(c1C(N)=O)CCCCC2 | – | – | – | – | – | –
N#CCSc1nnc(Cc2cccs2)n1C1CCCCC1 | – | – | – | – | – | –
COc1ccc(N2CCN(c3ccc(N)cc3C#N)CC2)cc1 | – | – | – | – | – | –
CNc1nnc(-c2ccncc2)s1 | – | – | · | – | 4.35 | –
C#C[C@]1(O)CC[C@H]2[C@@H]3CCc4cc(O)ccc4[C@H]3CC[C@@]21C | – | – | – | – | – | –
SMILES | MK inhibit | PMK inhibit | Spn DPM-DC inh | A340 absorber | Fluor 339 460 | NADH coupling
CCCCCn1c(=NC(C)=O)c(C#N)cc2c(=O)n3cccc(C)c3nc21 | – | – | · | – | 3.62 | –
COc1cccc(-c2cc(C(=O)Nc3ccccc3SC)no2)c1 | – | – | – | – | – | –
COc1cccc(C2C3=C(CCCC3=O)Nc3nc4ccccc4n32)c1OC (centres undefined) | – | – | · | – | 5.02 | –
O=C(CSc1ccc2nnc(-c3ccccc3)n2n1)N1CCCCC1 | – | – | – | – | 2.2 | –
COc1ccc(C(=O)NCc2cn3cccc(C)c3n2)cc1OC | – | – | – | – | – | –
Cc1cc(C)c2c(n1)nn1c(N3CCN(c4ccccc4)CC3)cc(C)nc21 | – | – | + | – | 3.2 | –
COC(=O)c1c(NC(=O)c2c(C)noc2C)sc2c1CCCCCC2 | – | – | · | – | 3.42 | –
Cc1nn(C)c(C)c1S(=O)(=O)N(CC(=O)Nc1ccccn1)c1ccc(C(C)C)cc1 | – | – | – | – | – | –
O=c1n(CCCN2CCN(c3cccc(Cl)c3)CC2)nc2ccccn12 | – | – | · | – | 2.37 | –
